Compound activity deposited in PubChem by National Center for Advancing Translational Sciences (NCATS).
Shown are actives, neighbours in structure and some others; about 12% of the full set was active somewhere.
Pf growth 96h: Primary qHTS for delayed death inhibitors of the malarial parasite plastid, 96 hour incubation; P. falciparum luciferase reporter growth, 96 h; Potency, µM (doses to about 28.7 µM), inactives show at the highest dose activity change, negative = inhibition, hits mostly inhibitors; 320,000 tested, 6.9% active; also: % is scaled to controls: 0 for no effect and ±100 for the full control effect
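96 h incubation, 37 C, 5% CO2, of luciferase-reporter P. falciparum-infected RBCs (2% hematocrit, 0.05% parasitemia final) with test compounds; endpoint luminescence.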
Pf growth 48h: Primary qHTS for delayed death inhibitors of the malarial parasite plastid, 48 hour incubation | P. falciparum luciferase growth in erythrocytes, 48 h | 310,000 tested, 5.9% active | Potency, µM (titrated, usually from 28.7 µM), inactives show at the highest dose activity change, negative = inhibition, most hits filed as inhibitors; also: % is scaled to controls: 0 for no effect and ±100 for the full control effect
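First compound was added to culture medium, then infected red cells at 0.1% parasitemia and 2% hematocrit (final). After incubation at 37 C under 5% CO2, luciferase detection reagent was dispensed and light output recorded.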
Sm TGR inh: qHTS Assay for the Inhibitors of Schistosoma Mansoni Peroxiredoxins; purified TGR, DTNB reduction, TNB absorbance 405 nm; Potency, µM (highest dose often 114 µM), without a hit: at the highest dose activity change, negative = inhibition, hits mostly inhibitors; 360,000 tested, 3% active; AID 485364, 2010; also: % is scaled to controls: 0 for no effect and ±100 for the full control effect; nearly all actives have a fitted effect of over 60% in size
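First, TGR (20 nM dispensed) and NADPH were mixed with compound. Second, a 15 min room-temperature incubation followed. Third, further NADPH and then DTNB were added to start the reaction. Finally, TNB absorbance was monitored kinetically.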
SARS PLP yeast: qHTS of Yeast-based Assay for SARS-CoV PLP; S. cerevisiae expressing SARS-CoV PLpro, growth rescue; Potency, µM (highest dose often 32.9 µM), for inactives: at the top dose activity, positive = growth rescue, hits mostly activators; 330,000 tested, 0.19% active; calls by dose curve; also: 0% is about no effect; nearly all actives have a fitted effect of over 55% in size
* marks the source's active call; other numbers are inactive results; ? = inconclusive; / = no result given; [ ] = another dose, or the depositor's remark. Unless noted, calls follow the shape of the dose curve; as a rule, active = well fitted curve in the direction sought with a large enough effect; inconclusive = small, poorly fitted or top-dose-only effect, or another doubt; inactive = no such curve, though single readings can be large; an effect the other way counts as inactive or inconclusive. Potency is read from the fitted curve at half-maximal effect.

SMILES	Pf growth 96h	Pf growth 48h	Sm TGR inh	SARS PLP yeast
Cc1cc(-c2ccccc2)n(-c2ccc(C(N)=O)cc2)n1	?	5%	6%	20%
COC(=O)C1Cc2ccccc2CN1S(=O)(=O)c1ccc(F)cc1 (stereo not drawn)	1.3µM*	-8%	1%	-2%
CCc1ccc(-c2nc(CS(=O)CC(=O)NCc3ccccc3)c(C)o2)cc1 (stereo not drawn)	-22%	14%	8.9µM*	0%
CCCCNC(=O)C(CC)(ONc1ccccc1C(F)(F)F)c1ccccc1 (stereo not drawn)	?	13µM*	-14%	-3%
Cc1cc(Nc2cccc(C(F)(F)F)c2)n2nc(C)nc2n1	0%	?	2%	1%
Cc1c(Cl)cccc1NC(=O)NCCOCCn1c(=O)oc2ccccc21	/	/	0%	/
CC(=O)N1CCc2cc(C(=O)CN3CCN(c4ccccc4F)CC3)ccc21	7%	/	?	8%
Cn1c(C(=O)N2CCOCC2)cc2c(=O)n3ccccc3nc21	28%	13%	-25%	1%
CC(=O)c1cc(NC(=O)c2cccc(C(F)(F)F)c2)c(=O)oc1C	-9%	-9%	35µM*	-6%
Fc1ccccc1N1CCN(C(c2ccccn2)c2nnnn2C2CCCCC2)CC1 (stereo not drawn)	-6%	10µM*	?	-5%
OC(CNCC1CCCO1)Cn1c2ccccc2c2ccccc21 (stereo not drawn)	?	4.7µM*	-15%	1%
CCCN(CCC)C1=CC(=[N+]2CCCC2)CC(C)(C)C1	0.33µM*	1.5µM*	1%	-12%
COC(=O)c1ccccc1NC(=O)CNc1ccc(F)c(S(=O)(=O)N2CCOCC2)c1	-4%	?	-18%	2%
CCOc1ccc(S(=O)(=O)N2CCC(C(=O)Nc3cc(S(C)(=O)=O)ccc3Cl)CC2)cc1	?	10µM*	-6%	3%
COC(=O)C1=C(C)N(CCCC(=O)O)C(=O)NC1c1ccc(-c2ccccc2)cc1 (stereo not drawn)	?	-16%	-4%	4%
O=C(c1cnn2c(C(F)(F)F)cc(-c3ccco3)nc12)N1CCc2ccccc2C1	4%	?	13µM*	-9%
Cc1cc(C)n(-c2nc3ccccc3[nH]c2=O)n1	-7%	-4%	-6%	-15%
OC(CN1CCN(c2ccccc2Cl)CC1)c1ccccc1 (stereo not drawn)	?	?	2%	0%
O=S(=O)(c1ccccc1)c1nnn2c1nc(NCc1ccc(F)cc1)c1sccc12	/	/	10%	/
COc1cc(CN(C)CC2CCCN(CCc3cccc(C(F)(F)F)c3)C2)ccc1O (stereo not drawn)	?	2.9µM*	28µM*	-1%
Cc1cc(C(F)(F)F)nc(Nc2nc(C)c3ccccc3n2)n1	/	0%	7%	0%
COc1ccc(C2NC(=O)N(C)C3=C2C(=O)N(c2ccccc2)C3)cc1 (stereo not drawn)	/	/	-8%	/
Cc1ccc(C(=O)c2c(NC(=O)CSc3nnc(N)s3)sc3c2CCCC3)cc1	5.2µM*	12µM*	-5%	-18%
CN(C(=O)c1ccc(NC(=O)C2CCCN(C(=O)OC(C)(C)C)C2)cc1)C1CCCCC1 (stereo not drawn)	/	/	/	3%
Nc1ncc(S(=O)(=O)NCc2ccccc2)cn1	/	/	-1%	/
SMILES	Pf growth 96h	Pf growth 48h	Sm TGR inh	SARS PLP yeast
COc1ccc(Cl)cc1NC(=O)NN1CCN(C)CC1	?	?	?	-9%
COc1ccccc1NC(=O)CSc1ccc(-c2ccc(-n3ccnc3)cc2)nn1	?	12µM*	-3%	/
COc1ccc(C)cc1NC(=O)c1nn(-c2ccccc2)cc1OC	2.9µM*	-72%	-5%	-15%
O=C(NC1CCCC1)c1ccc2c(c1)N(Cc1ccc(F)cc1)C(=O)c1ccccc1S2	/	/	7%	/
COc1cccc(/C=N/Nc2nn3cnnc3c3ccccc23)c1O	0.33µM*	?	-27%	-3%
CN(C)c1ccc(CNC(=O)c2ccc(Cn3c(SCc4ccccc4)nc4cccnc43)cc2)cc1	/	/	0%	/
COCCCNC(=O)C1CCC(CNS(=O)(=O)c2ccc3c(c2)CC(C)N3C(=O)C2CC2)CC1 (stereo not drawn)	13µM*	-4%	1%	0%
O=C(COc1ccccc1)NCCSCc1ccco1	-13%	19%	25µM*	-15%
COc1ccc(C2CC(c3ccccc3OC(C)=O)=NN2C(=O)/C=C/c2ccccc2)cc1 (stereo not drawn)	?	?	2%	-3%
COc1ccc(NC(=O)CSc2nnc(Cn3cnc4ccccc43)n2C)cc1	2.3µM*	-14%	0%	-5%
Cc1ccccc1NC(=O)C1COc2ccccc2O1 (stereo not drawn)	53%	14%	8%	4%
CC1=NN(C(N)=S)C(=O)C1N=Nc1ccc(O)cc1 (stereo not drawn)	23%	48%	-3%	-1%
CC(=O)n1c(=O)c2ccccc2c(=O)n1-c1ccccc1	-14%	-9%	32µM*	-1%
COc1ccc(NCc2cc3cc4c(cc3n(CC(=O)Nc3cc(C)ccc3C)c2=O)OCCO4)cc1	/	/	5%	/
O=C(CNC(=O)c1ccc(Cl)cc1)OCc1cc(=O)n2ccsc2n1	/	/	35µM*	/
O=C(CSc1n[nH]c(=O)n1Cc1ccco1)Nc1ccccc1	15%	0%	-3%	0%
O=C(O)/C(=C\c1cccc(OCc2ccccc2)c1)c1ccc(F)cc1	1%	-3%	-12%	-3%
Nc1cccc2c1C(=O)N(C(=O)/C=C/c1cccc(Br)c1)C2=O	30%	16%	2.5µM*	-2%
CCCOc1ccc(-c2c(C(=O)N/N=C/c3ccc(OC)cc3)nnn2-c2nonc2N)cc1	-3%	1%	-3%	4%
CC(=O)Oc1ccc(OC(C)=O)c2c1CC(C)=C(C)C2	13µM*	9.3µM*	24%	-3%
CN(C)c1nc(F)c(F)c(S(=O)(=O)c2ccccc2)c1F	21%	-1%	40µM*	-2%
CC(C)CC(=O)OC1C(N2CCOCC2)c2c(ccc(/C=C/C(=O)N3CCOCC3)c2O)OC1(C)C (stereo not drawn)	2.6µM*	?	-1%	0%
CNC(=O)C1CCC(Cn2c(=O)[nH]c3ccsc3c2=O)CC1 (stereo not drawn)	/	/	4%	/
